In PubChem BioAssay AID651650 (Sanford-Burnham Center for Chemical Genomics, 2012) one finds inhibition data, which are given here for 38 molecules.

The experiment deals with Neuropilin-1 (Homo sapiens) (UniProt O14786). In words: NRP-1 b1b2 CendR peptide binding inhibitors, dose response, biochemical, FP and AlphaScreen panel (AID 651650). As to conditions: NRP-1 b1b2 / RPARPAR peptide binding, FP or AlphaScreen; run 1, at 100 µM (top of the series). On the technique in general: In Alpha technology, singlet oxygen from a donor bead excites a nearby acceptor bead.
Sequence of Neuropilin-1 (Homo sapiens) (O14786 whole entry, looked up): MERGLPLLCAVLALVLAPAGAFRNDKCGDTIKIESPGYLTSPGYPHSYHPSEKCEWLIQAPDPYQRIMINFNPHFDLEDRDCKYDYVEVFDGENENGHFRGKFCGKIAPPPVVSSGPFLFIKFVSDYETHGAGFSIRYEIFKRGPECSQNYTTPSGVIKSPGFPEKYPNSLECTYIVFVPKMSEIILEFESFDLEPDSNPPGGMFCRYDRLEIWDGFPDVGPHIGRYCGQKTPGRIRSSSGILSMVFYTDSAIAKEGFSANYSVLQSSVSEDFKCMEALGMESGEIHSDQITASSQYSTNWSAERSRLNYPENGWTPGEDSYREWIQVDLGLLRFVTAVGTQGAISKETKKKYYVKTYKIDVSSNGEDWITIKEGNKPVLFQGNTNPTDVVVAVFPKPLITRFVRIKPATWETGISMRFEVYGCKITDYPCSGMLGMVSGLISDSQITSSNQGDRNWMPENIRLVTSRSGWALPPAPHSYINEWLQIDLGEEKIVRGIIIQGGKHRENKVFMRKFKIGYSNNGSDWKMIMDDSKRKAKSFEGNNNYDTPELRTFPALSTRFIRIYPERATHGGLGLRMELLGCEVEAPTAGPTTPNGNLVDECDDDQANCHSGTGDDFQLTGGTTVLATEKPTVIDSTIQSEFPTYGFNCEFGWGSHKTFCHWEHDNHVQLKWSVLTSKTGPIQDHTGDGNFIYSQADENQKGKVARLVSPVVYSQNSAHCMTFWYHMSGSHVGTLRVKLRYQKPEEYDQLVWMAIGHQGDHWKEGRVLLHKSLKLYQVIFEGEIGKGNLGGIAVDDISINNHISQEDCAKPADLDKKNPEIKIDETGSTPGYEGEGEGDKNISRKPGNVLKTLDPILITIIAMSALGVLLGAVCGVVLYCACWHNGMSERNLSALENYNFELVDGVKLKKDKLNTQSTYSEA
Usually inhibition stands for the relative decrease from the control value, in per cent. Turning to `CCOC(=O)[C@@H]1[C@H]2COc3ccccc3[C@@H]2N2C(=O)N(c3ccc(Cl)cc3)C(=O)[C@]12C`, the inhibition is 48.8%.

Consider `Cc1ccc(NC(=O)COc2ncnc3c(Cl)cc(Cl)cc23)cc1[N+](=O)[O-]`, for which the inhibition was -2.85%.

On to `Cc1ccc(C(=O)N/C(=C\c2ccc(-c3ccccc3[N+](=O)[O-])o2)C(=O)NCCCN2CCOCC2)cc1`, for which the inhibition amounted to 13.2%.

As for `O=C(c1cccc(F)c1)N1CCN(c2ccc([N+](=O)[O-])c(N3CCCCC3)c2)CC1`, the inhibition is 33.3%.

With `N#Cc1ccc(COC(=O)c2cnc(Cl)c(Cl)c2)cc1`, the inhibition worked out at 36.5%.

`COC(=O)c1cccc(NC(=S)NCCC2=CCCCC2)c1`: the inhibition was 4.3%.

For `O=C(COc1ccc(S(=O)(=O)N2CCCC2)cc1)Nc1ccc2c(c1)OCCO2`, the inhibition stood at 34%.

Consider `COc1ccccc1N1CCN(C(=O)C2c3ccccc3Oc3ccccc32)CC1`, for which the inhibition came to 38.7%.

For the molecule `O=C(CSc1nc(O)c(Cc2ccccc2)c(=O)n1-c1ccccc1)N1CCOCC1`, the inhibition is -18.5%.

For the molecule `O=C(CCn1c(=O)c2cccn2c2cccnc21)NCc1cccc(Cl)c1`, the inhibition amounted to 5.81%.

Take `CCn1c(N)c(C(=O)NCc2cccnc2)sc1=S`: the inhibition was determined as 100%.

As for `Cc1nc2c(OCCC3CCCCC3)cccn2c1N(C)C(=O)CCC1CCCC1`, the inhibition came out at 23.2%.

Regarding `O=C1CCCN1CCCNc1nc(NCc2cccs2)nc2ccsc12`, the inhibition was 81.3%.

Take `CCOC(=O)C1CCN(Cc2ccc3ccccc3c2)CC1`: the inhibition turned out to be 52.3%.

With `CCOc1ccc(S(=O)(=O)N2CCN(C(=O)c3sccc3C)CC2)cc1`, the inhibition came to 101%.

`Nc1ncnc2[nH]c(=S)[nH]c12`: the inhibition is -4.05%.

Turning to `C=C1CCN([C@@H](CC(C)C)C(=O)NCc2ccccc2)S(=O)(=O)c2ccccc21`, the inhibition is 12.9%.

With `O=C(NNc1ncnc2c1cnn2-c1ccc(F)cc1)c1ccco1`, the inhibition stood at 25.9%.

Take `CCc1ccc(C2CC(=O)N(c3cccc(F)c3)C3=C2C(=O)OC3)cc1` (stereo not drawn): the inhibition is 33.7%.

As for `O=C(OCn1nnc2ccccc2c1=O)c1ccc(Br)o1`, the inhibition came to 25.4%.

For `O=C(O)CCSc1nnc(COc2cccc3cccnc23)n1-c1ccccc1`, the inhibition is 52.3%.

Regarding `O=C(Cc1ccccc1Cl)N1CCOCC1`, the inhibition came out at 25.2%.

Consider `O=C(COc1cc(Cl)c(Cl)cc1Cl)Nc1ccc([N+](=O)[O-])cc1Cl`, for which the inhibition worked out at 38.3%.

Consider `CC(C)OC(=O)CSc1nnc(-c2ccccn2)n1-c1ccccc1`, for which the inhibition is -4.4%.

Regarding `CC(=O)Nc1ccc(NC(=O)C2CC(=O)N=C(N)S2)cc1` (stereo not drawn), the inhibition was found to be 95.5%.

As to `CC1CCN(C(=O)CSc2nncn2C)CC1`, the inhibition was 0.359%.

Take `CN1CCC(=NNC(=O)c2ccco2)CC1`: the inhibition was 17.4%.

On to `CCOC(=O)/C=C/COc1ccccc1[N+](=O)[O-]`, for which the inhibition was determined as 29.2%.

`Cc1ccc(NNS(=O)(=O)c2ccc(C)cc2)cc1`: the inhibition turned out to be 16.2%.

On to `Cc1ccccc1Oc1ccc2c(c1)[C@@H]1C[C@H](N(C)C(=O)Nc3cc(Cl)cc(Cl)c3)[C@H]([C@H](C)O)C(=O)N1CC2`, for which the inhibition amounted to 97.5%.

With `Cc1ccc(S(=O)(=O)NCC(=O)N(c2ccccc2)C(C(=O)NCc2ccccc2)c2ccco2)cc1` (stereo not drawn), the inhibition was -4.65%.

For the molecule `C/C(=N\NC(=O)c1cc(O)ccc1O)c1cccc(NC(=O)c2cccc(Cl)c2)c1`, the inhibition is 27.7%.

`O=c1oc(Nc2ccccc2F)nc2ccccc12`: the inhibition came to 25.1%.

For the molecule `COc1ccccc1N1CCN(C2CCCN(C(=O)Cn3cccn3)C2)CC1` (stereo not drawn), the inhibition came to 38.2%.

On to `O=C(Nc1ccc(N2CCOCC2)cc1)c1cc(-n2cnnc2)ccc1Cl`, for which the inhibition amounted to 55%.

As to `Cc1ccccc1Nc1cc(=O)oc2ccccc12`, the inhibition stood at 5.19%.

With `CC(=O)c1ccc(OCC(=O)Nc2nnc(C3CC3)s2)cc1`, the inhibition is -27.1%.

For the molecule `CN(C(=O)COC(=O)c1cnc(Cl)c(Cl)c1)C1CCCCC1`, the inhibition is 49.2%.
